This assay in a line: compound-DNA interaction, EtBr readout – biochemical, fluorescence, ethidium bromide, artefact control for HCV NS3 helicase inhibitor project, late-stage follow-up (AID 623972). The conditions noted are these: DNA binding, ethidium bromide displacement fluorescence.

Several values for one entry are separate records, joined by “and”; a condition that tells them apart may be missing. Identical values can stand only once. Values without a mark were called inactive. Activity calls are given as the source filed them. The rule behind the calls is not given here.

Broadly, the IC50 is the midpoint of a concentration-inhibition curve.

Take `Cc1ccc2nc(-c3ccc4nc(-c5ccc6nc(-c7ccc(N)cc7)sc6c5)sc4c3)sc2c1S(=O)(=O)O` (tested in a mixture with another compound): the IC50 was 73 µM (active). For `Cc1ccc2nc(-c3ccc4nc(-c5ccc(N)cc5)sc4c3)sc2c1S(=O)(=O)O`, the IC50 was greater than 100 µM. For `Cc1cc2sc(-c3ccc4nc(-c5ccc(N)cc5)sc4c3)nc2cc1S(=O)(=O)O` the value was greater than 100 µM. For `COc1cccc2c(=O)c3cc(Cl)cc(C(=O)Nc4cc(Cl)ccn4)c3[nH]c12` the value was greater than 100 µM. With `Cc1ccc2nc(-c3ccc4nc(-c5ccc6nc(-c7ccc(N)cc7)sc6c5)sc4c3)sc2c1S(=O)(=O)O`, the IC50 was 55 µM (active). With `CCN(CC)c1ccc(-c2nc3ccc(-c4nc5ccc(C)c(S(=O)(=O)O)c5s4)cc3s2)cc1`, the IC50 is greater than 100 µM. With `Cc1ccc2nc(-c3ccc(N)cc3)sc2c1S(=O)(=O)O` the figure was greater than 100 µM; with `Cc1cc(C(O)(c2ccc(Nc3ccccc3)cc2)c2ccc(Nc3ccc(S(=O)(=O)O)cc3)cc2)ccc1N` (stereo not drawn), 4 µM (active); with `CCN(CC)c1ccc(-c2nc3ccc(C)c(S(=O)(=O)O)c3s2)cc1`, greater than 100 µM. For `CCOc1ccc2c(NNC(=O)c3cnccn3)c3c(nc2c1)CCCC3` the value was greater than 100 µM; for `CN1CCN(Cc2cc(CN3CCN(C)CC3)c(O)c(=O)c(CN3CCN(C)CC3)c2)CC1`, 31 µM (active); for `Cc1ccc2nc(-c3ccc4nc(-c5ccc6nc(-c7ccc8nc(-c9ccc(N)cc9)sc8c7)sc6c5)sc4c3)sc2c1S(=O)(=O)O`, 15 µM (active) and 76 µM (active). For `Cc1cc2sc(-c3ccc(N)cc3)nc2cc1S(=O)(=O)O` the value was greater than 100 µM.

The values are drawn from PubChem BioAssay AID623972 (The Scripps Research Institute Molecular Screening Center, 2012).
